For 22 sequences, PBM binding z-score results are on record in the supplement of paper PMC6555819.

The test has as its system RARb:RXRa (NR concentration 270 nM, RXRa partner concentration 90 nM). As to the kind of experiment: PBM binding z-score (relative to random genomic background probes); higher = stronger binding; sequences stand for … in GC…GCGATTGACAGCGTAGAATGAAGG
A digest of the protocol: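 On custom Agilent 4×180K arrays, double-stranded probes with 34-nt variable regions carried direct-repeat seeds, single-nucleotide variants, half-site ablations or random human genomic background. Ligand-free nuclear receptor dimers were applied for 1 h, and binding was read with antibodies against each partner (one per run). Binding z-scores come from regression-normalized fluorescence, with the random background probes as reference.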
On to CCAGACAGGAGAGAAGGTAACTCAGCCTCGATTA, for which the PBM binding z-score was -0.091.
For CGTCAAAGTTCAAGGTAACGTACCAGAAAGCAGC, the PBM binding z-score was determined as 5.12.
The result for TCTAGTTGGTCACGGAAGTCACACACGACGGGTA reads 1.65.
For ATATGTAGGTTATCGGTTCATTCAGTTTGCGCAT, the PBM binding z-score is 1.32.
Sequence CCTAGCAGGCCAATGTGGGTCACTCAAGGCTTGA registered a PBM binding z-score of 1.54.
In the case of TCATATAGGTAATACAGGTGAAAGTTGGCATCTA, the PBM binding z-score was 0.87.
Sequence GCTAGCATGCCATTTGGGTCACTCAATGACGGGC registered a PBM binding z-score of 1.
The sequence CGTCAAAGTTCAAGGTAACGTTACAGAAAGCAGC yielded a PBM binding z-score of 5.26.
With CCTTACGGGTCAAGGTTATAGCACGGGTGGTACG, the PBM binding z-score amounted to 4.13.
CGAACTAGGGCATCCAGGACAGTGAATACATTGA registered a PBM binding z-score of 1.3.
Regarding TTATCAAGGTGAAGGTCGTTGATCCCTCTGTAGA, the PBM binding z-score is 2.21.
On to CCAGACAGGTGAAATGTAACTCAGTCTGGTACGC, for which the PBM binding z-score came to 0.614.
Turning to GATTCAGGGTCAAGGCCAGAGTACGCGTATTGAT, the PBM binding z-score was 4.92.
CGTCCAAGGTCAATGCTAGGTAAGTGAAAGCATT had a PBM binding z-score of 4.88.
The result for CTCGAAAGGTCGTGCTCAGGTGACTATACCAAAC reads 4.
GCTGCTAGGTCCGGTTGGTCAGCTAACGGGTACG returned a PBM binding z-score of 0.0828.
The sequence TTACCAAGGTGAGCTGAGGTCGTTGACCCAACTC yielded a PBM binding z-score of 1.91.
In the case of TCTATTAGTTGACGGGCAACCGACGAGTCCGTTT, the PBM binding z-score was 0.613.
TTACCAAGGTGAACGTCGTTGATCCCTCTGTAGA registered a PBM binding z-score of 1.77.
Turning to GCTATTAGTCGAAAGGGCAACCGAATGATTCTCG, the PBM binding z-score turned out to be 2.07.
As for CCTAGCAGGCTAGGGTCACTCAAGCATTTCGCTT, the figure is 2.89; as for CGTCCAAGGTCAAAAGTCAGTGAAGAGATGACGG, 4.63.
